Reference: ChEMBL document CHEMBL3988442, “University of Dundee, Small-Polar-MMV Screening Library” (2021)
In all, about 48,000 compounds went through this assay and about 13,000 (27%) showed an effect of 50% or more. Some of the results follow.

System: Wolbachia pipientis
Assay: Anti-Wolbachia Cell-Based Screen
Assay type: functional
Set-up: scale not given: in the data most compounds retested in dose-response had high values
Settings: 5 µM

| Compound | Percent Effect |
| --- | --- |
| c1ccc(OCCN2CCC(c3cnccn3)CC2)cc1 | 90.65% |
| CCOCC(O)CN1CCN(C(=O)c2cc(C)ccc2OC)CC1 (configuration not stated) | 91.25% |
| Cn1cc(CNCC2(N3CCCCC3)Cc3ccccc3C2)cn1 | -0.5934% |
| COc1ccc(CN2CC3(CCNCC3)CCC2=O)c(F)c1F | -14.66% |
| COc1ccc(NC(=O)CCC(C)C)c(N2CCN(C(C)=O)CC2)n1 | -1.669% |
| COc1cccc(CC(=O)N2Cc3nccn3CC(CN(C)C)C2)c1 (configuration not stated) | 80.89% |
| Cc1cc(CN(C)Cc2cc3c(cc2OC(F)F)OCO3)on1 | -6.74% |
| COc1cc(C(=O)NS(=O)(=O)c2cccc(C#N)c2)ccc1C | 0.1033% |
| CNC(=O)C1CCCCN1C(=O)c1cn(CCOC)c2ccccc12 (configuration not stated) | -5.579% |
| NC(CC1CCCC1)c1ccc(Oc2ccccc2)cc1 (configuration not stated) | -4.539% |
| COC(=O)C1C=CCN1C(=O)c1cc(COc2ccccc2)[nH]n1 (configuration not stated) | 114.9% |
| CNC(=O)c1cccnc1N1CCN(Cc2ccccc2)C(CCO)C1 (configuration not stated) | -3.747% |
| Cc1ncc2c(n1)CN(Cc1noc(C3CC3)n1)CC2 | 2.312% |
| Cn1ccc(C(=O)N2CCN(c3nccs3)CC2)cc1=O | 97.2% |
| CCc1nc(Cn2nc(COC)oc2=O)cs1 | 8.463% |
| CCC(=O)N1CCN(C(=O)c2ccc(OC)o2)[C@H]2CS(=O)(=O)C[C@H]21 | 0.8171% |
| O=C(Cn1cnc(-c2ccccc2)cc1=O)Nc1ccncc1 | 13.41% |
| CCCn1ccnc1CN1C[C@@H](NC(C)=O)[C@H](c2ccc(C)cc2)C1 | -5.902% |
| Cc1ccc(OCCC(=O)NC2CC(=O)N(C)C2)cc1C (configuration not stated) | -10.49% |
| CCN(CC)C(CNC(=O)CCc1nc(C(C)C)no1)c1ccco1 (configuration not stated) | -1.128% |
| O=C(OCc1cccs1)c1cccc(C(=O)N2CCCC2)n1 | -3.794% |
| Cc1cccc2[nH]c(C3CCCN3Cc3ccc(CO)o3)nc12 (configuration not stated) | -7.499% |
| Cc1nccn1[C@@H]1CC[C@@H](NC(=O)CCOc2ccccc2)[C@H]1O | 125.1% |

| Compound | Percent Effect |
| --- | --- |
| CC(Cc1cnccn1)NC(=O)COc1ccc(F)cc1F (configuration not stated) | 0.5787% |
| CCc1ncc2c(n1)CN(C(=O)c1c(C)[nH]c(C(C)=O)c1C)C2 | 1.251% |
| c1ccc(C2CCCN2Cc2nnnn2C2CC2)cc1 (configuration not stated) | -9.931% |
| Cn1cnnc1C1CCCN(C(=O)NCCc2ccccc2F)C1 (configuration not stated) | -7.484% |
| CC(C)Sc1ncccc1C(=O)NCc1ccoc1 | 124.5% |
| Cc1cc(C)n(-c2nc(C(=O)NCCN3CCC(C)CC3)cs2)n1 | 74.92% |
| CC(NCC1CCN(CCO)CC1)c1cccnc1 (configuration not stated) | -1.701% |
| Cn1ncc2c(NCC(=O)N3CCNCC3)nc(C(C)(C)C)nc21 | -6.319% |
| CC(C)CN1CC(c2nc(-c3ccsc3)c[nH]2)CC1=O (configuration not stated) | -7.374% |
| O=C(O)c1ccc(N2CCC(Oc3ccc(Cl)cc3)CC2)nc1 | 7.355% |
| CCc1cnc(C)nc1NC(CC)c1ncnn1CC (configuration not stated) | 9.184% |
| O=C(CCn1cncn1)NC1(c2cccc(Br)c2)CCC1 | 14.53% |
| CCn1ncc2c1C(COC)CN(c1ncc(F)cn1)C2.O=C(O)C(F)(F)F.O=C(O)C(F)(F)F (configuration not stated) | 103.8% |
| Cc1ccccc1C(NC(=O)CCCS(C)(=O)=O)C(C)(C)C (configuration not stated) | -11.53% |
| Cc1nc(CCNC(=O)NCc2ccc(N(C)C)nc2)cs1 | 2.776% |
| CNC(=O)[C@@H](c1ccccc1)N1CCC[C@H]1C(=O)NC1CCCCC1.Cl | 13.78% |
| O=C(NC1CCOC1)c1cccc(S(=O)(=O)NCCCc2ncc[nH]2)c1 (configuration not stated) | -8.272% |
| O=C(NCc1cccnc1)[C@@H]1CC[C@@H]2[C@@H](CCN2c2ncc(F)cn2)O1.O=C(O)C(F)(F)F.O=C(O)C(F)(F)F | -0.1893% |
| CC(C)C(=O)N1CCCC12CCCN(C(=O)c1ccno1)C2 (configuration not stated) | -3.277% |
| COCCCN1CC2(CCCCN2C(=O)COC)CC1=O (configuration not stated) | -19.41% |
| O=C1N(CC2CC2)C(c2c[nH]nc2-c2cccnc2)NC12CCCC2 (configuration not stated) | 1.582% |
| Cn1ccnc1C(O)(CCNCc1ccc(Cl)o1)C(F)(F)F (configuration not stated) | -7.652% |
| COc1ccc(CN(C)C2CCN(C(=O)C(C)C)CC2)c2cccnc12 | -16.31% |

| Compound | Percent Effect |
| --- | --- |
| COCc1noc(CN2CCCCC2CCc2cccs2)n1 (configuration not stated) | 103.5% |
| Cn1nccc1C(=O)NC(C)(C)c1noc(C(C)(C)C)n1 | 27.22% |
| COc1cccc2c1OCC(CNC(=O)Cn1ccnc1C)C2 (configuration not stated) | -7.516% |
| Cc1nn(C)cc1C(=O)N1CCC(CSc2ccccc2)C1 (configuration not stated) | -5% |
| COCC1CN(C(=O)Nc2cc(Cl)cc(Cl)c2)CCO1 (configuration not stated) | -11.38% |
| CN(CC1(CO)CCC1)C(=O)c1cc(COc2ccccc2F)[nH]n1 | 109.5% |
| CCOCCN1Cc2cnn(C)c2C(COCC)C1.O=C(O)C(F)(F)F.O=C(O)C(F)(F)F (configuration not stated) | -55.01% |
| CC(C)n1nc(Cn2cccc2)c2c1CN(Cc1ccoc1)C2.O=C(O)C(F)(F)F | -4.933% |
| CN(CCc1cnn(C)c1)C(=O)Cn1c(=O)[nH]c2ccccc21 | 117.9% |
| Cc1nc(CNCC2Cn3nncc3CO2)cs1.O=C(O)C(F)(F)F (configuration not stated) | 95.04% |
| COC(=O)NCc1cc2n(n1)CCCN(C(C)=O)C2 | 17.7% |
| CNC(=O)c1cccc(CNC2CCCSc3ccccc32)c1 (configuration not stated) | -0.5699% |
| CCOC(=O)Cn1c(=O)c(OCC)nc2cnccc21 | 100.3% |
| COCC(O)CNc1cncc(Br)c1 (configuration not stated) | -2.667% |
| Cc1cccnc1CN(C)C(C(=O)O)c1ccc(-c2ccn[nH]2)cc1 (configuration not stated) | -12.44% |
| Cc1ccc(-c2nc(CN3CCn4c(C)nnc4C3)cs2)o1 | 51.15% |
| O=C(c1ccc(Cl)s1)N1CCC2(CNS(=O)(=O)c3cnccc3O2)C1 (configuration not stated) | 130.4% |
| CN1CCOCC12CCN(c1nncs1)CC2.O=C(O)C(F)(F)F.O=C(O)C(F)(F)F | 6.857% |
| CCC(=O)N1CCC[C@]2(C(=O)N(C)C)CN(c3ccccn3)C[C@@H]2C1.O=C(O)C(F)(F)F | 98.59% |
| O=C(NCCCn1ccnc1)NCC(c1ccco1)N1CCCC1 (configuration not stated) | 97.42% |
| Cc1noc(C2(C)CCCN(C(=O)C(C)C)C2)n1 (configuration not stated) | 123% |
